PLK1 PBD block – inhibitors of human PLK1 polo-box domain binding | AID 720504 | 360,000 tested, 2.8% active | Potency, µM, inactives show max response, negative = inhibition, usual class: inhibitors | Plk1 PBD binding of FITC phosphopeptide, fluorescence polarization | P53350; also: potency is read from the fitted curve at half-maximal effect; series mostly up to about 57 µM; % is scaled to controls: 0 for no effect and ±100 for the full control effect; nearly all actives have a fitted effect of over 65% in size
VDR inhibitor – blocks the human vitamin D receptor. 400,000 tested, 0.93% active. VDR-SRC2-3 peptide fluorescence polarization, 2 h. Potency, µM, for inactives: max response, negative = inhibition, most hits filed as inhibitors. AID 504847; also: potency is read from the fitted curve at half-maximal effect; % is scaled to controls: 0 for no effect and ±100 for the full control effect
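Compounds are added to VDR with labelled SRC2-3 coactivator peptide and held 2 h at room temperature. Inhibition of the VDR–peptide interaction is then read as a change in fluorescence polarization.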
KAT2A inh – blocks human GCN5L2 histone acetyltransferase. GCN5L2 HAT assay, ThioGlo1 CoA-SH fluorescence. Potency, µM (highest dose often 58.9 µM), without a hit: at the highest dose activity change, negative = inhibition, hits mostly inhibitors. 390,000 tested, 0.21% active. AID 504327; also: potency is read from the fitted curve at half-maximal effect; % is scaled to controls: 0 for no effect and ±100 for the full control effect
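GCN5L2 (20 nM) in 50mM HEPES pH 7.5, 0.1mM EDTA, 0.01% Tween-20 preincubated 15 min with compounds at room temperature. Reaction started with H3(1-25) 75uM, acetyl-CoA 70uM, ThioGlo1 50uM; CoA-thiol fluorescence (Ex340/Em540) read at 0 and 20 min.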
TSG101-PTAP inh – blocks PTAP/TSG101 interaction to inhibit HIV-1 budding. Potency, µM (series often up to 115 µM), for inactives: at the highest dose activity change, negative = inhibition, hits mostly inhibitors. 340,000 tested, under 10 active. Fluorescence polarization, FITC-PTAP peptide / Tsg101 binding; active = well fitted inhibition curve with a large enough effect in the main read-out, with a control signal flat, not every such curve was filed as active; inconclusive = small, poorly fitted or top-dose-only effect, or effect the other way, or a change in a side signal; inactive = no such curve, though single readings can be large or run the other way; also: potency is read from the fitted curve at half-maximal effect; % of control where 0% means no effect
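Fluorescence polarization binding of Tsg101 binding domain (10 uM final) to FITC-labeled PTAP peptide (50 nM final) in HEPES pH 7.5 buffer with NaCl, Tween 20, EDTA, TCEP. Compounds added before peptide; binding 20 min at RT.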
USP1 inh – blocks the human USP1/UAF1 deubiquitinase complex; O94782; recombinant USP1/UAF1, Ub-Rhodamine cleavage fluorescence; Potency, µM (titrated, usually from 57.1 µM), inactives show at the top dose activity change, negative = inhibition, usual class: inhibitors; 390,000 tested, 0.23% active; also: potency is read from the fitted curve at half-maximal effect; % is scaled to controls: 0 for no effect and ±100 for the full control effect; nearly all actives have a fitted effect of over 60% in size
Target sequence (O94782 whole entry, looked up): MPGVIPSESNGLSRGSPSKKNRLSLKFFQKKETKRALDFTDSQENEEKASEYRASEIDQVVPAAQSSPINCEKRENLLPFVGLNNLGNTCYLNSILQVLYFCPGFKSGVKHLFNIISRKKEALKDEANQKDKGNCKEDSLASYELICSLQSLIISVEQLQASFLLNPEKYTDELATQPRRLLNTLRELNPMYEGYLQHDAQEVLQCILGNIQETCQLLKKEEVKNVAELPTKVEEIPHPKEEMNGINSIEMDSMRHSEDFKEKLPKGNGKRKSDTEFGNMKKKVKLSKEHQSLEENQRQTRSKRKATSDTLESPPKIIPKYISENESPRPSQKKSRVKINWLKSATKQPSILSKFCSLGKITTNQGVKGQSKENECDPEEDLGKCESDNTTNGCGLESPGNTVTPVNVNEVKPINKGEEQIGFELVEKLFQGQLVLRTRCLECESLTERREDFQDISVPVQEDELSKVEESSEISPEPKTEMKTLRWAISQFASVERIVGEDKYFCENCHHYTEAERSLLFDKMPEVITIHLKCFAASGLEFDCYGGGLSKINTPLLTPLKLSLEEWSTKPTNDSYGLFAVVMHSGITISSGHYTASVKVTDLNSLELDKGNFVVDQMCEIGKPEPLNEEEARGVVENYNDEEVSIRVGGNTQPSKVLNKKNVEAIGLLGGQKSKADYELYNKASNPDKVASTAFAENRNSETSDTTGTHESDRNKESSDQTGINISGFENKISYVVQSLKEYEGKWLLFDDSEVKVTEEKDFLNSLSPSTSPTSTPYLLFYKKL
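USP1/UAF1 complex at 1 nM was preincubated with compound for 15 min at room temperature, then Ub-Rho substrate (150nM final) was added. Fluorescence (480/540 nm) was read kinetically, 6 reads every 60 seconds.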
USP1 UbRho – blocks human USP1/UAF1 cleavage of Ub-Rhodamine; shares compounds with VDR inhibitor; Ub-Rhodamine cleavage, fluorescence kinetic read; Potency, µM (titrated, usually from 56.8 µM), for inactives: at the highest dose activity change, negative = inhibition, most hits filed as inhibitors; 50 tested, 50% active
VDR confirm – confirmation of human vitamin D receptor inhibitors; VDR-coactivator inhibition assay, qHTS confirmation; shares compounds with VDR inhibitor; Potency, µM, hits mostly inhibitors; 840 tested, 89% active; also: potency is read from the fitted curve at half-maximal effect
VDR FP fluor – VDR (human) coactivator binding inhibition, fluorescein polarization; Potency, µM (titrated, usually from 57.1 µM), inactives show top-dose activity change, negative = inhibition, usual class: inhibitors; VDR-coactivator binding, fluorescein fluorescence polarization; AID 602200; shares compounds with VDR inhibitor; 840 tested, 48% active; also: potency is read from the fitted curve at half-maximal effect
VDR bla – confirmation of human vitamin D receptor inhibitors in reporter cells. VDR beta-lactamase reporter cells, FRET ratio; cells co-treated with VDR agonist LG190178. shares compounds with VDR inhibitor. Potency, µM (series often up to 46.1 µM), inactives show top-dose activity change, negative = inhibition, usual class: inhibitors. 840 tested, 23% active; also: potency is read from the fitted curve at half-maximal effect; % is scaled to controls: 0 for no effect and ±100 for the full control effect
VDR viability – cytotoxic in counter-screen for VDR inhibitors; shares compounds with VDR inhibitor; cytotoxicity counter-screen, cell viability, qHTS; Potency, µM (highest dose often 48.3 µM), for the others: at the highest dose activity change, negative = cytotoxicity, actives largely listed as cytotoxic; 840 tested, 18% active; AID 602204;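 also: potency is read from the fitted curve at half-maximal effect; plate controls were DMSO for no effect and high-concentration cycloheximide for full effect; nearly all actives have a fitted effect of over 75% in size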
Numbers without * were called inactive; ? = inconclusive; . = no result given. Hits are enriched below; roughly 3% of the tested compounds scored in any of these assays. Unless noted, calls follow the shape of the dose curve; as a rule, active = well fitted curve in the direction sought with a large enough effect; inconclusive = small, poorly fitted or top-dose-only effect, or another doubt; inactive = no such curve, though single readings can be large; an effect the other way counts as inactive or inconclusive.

SMILES | PLK1 PBD block | VDR inhibitor | KAT2A inh | TSG101-PTAP inh | USP1 inh | VDR confirm | VDR FP fluor | VDR bla | VDR viability | others
O=C(CSc1nnnn1C1CC1)N1CCN(c2ccc(O)cc2)CC1 | -9.8% | -15.2% | -2.5% | -2.4% | -13.1% | . | . | . | .
CCOC(=O)/C(C#N)=C1\C(=O)N(Cc2ccccc2)c2ccccc21 | 3.36µM* | 28.2µM* | -18.0% | 0.6% | -23.5% | 6.7* | ? | 8.8% | 10.9%
CCN1C(=O)/C(=C\C=C2/C=CC=CN2CC)SC1=S | 12.3% | ? | -11.7% | 72.9% | ? | . | . | . | .
CC1=C(C)CS(=O)N(S(=O)(=O)c2ccccc2)C1 (stereo unspecified) | 1.5µM* | 3.16µM* | 1.2% | -2.2% | -17.4% | 3.77* | ? | 7.6% | 0.5%
O=CN/C=C/c1cc(F)cc(F)c1F | . | -3.1% | . | . | . | . | . | . | .
CCOC(=O)C1=C(C)NC(C)=C(C(=O)OCC)C1c1c(F)c(F)c(F)c(F)c1F | . | -5.6% | -25.4% | . | . | . | . | . | .
CC1=NNC(=O)/C1=C\c1cn(-c2ccccc2)nc1-c1cccs1 | 2.67µM* | 10µM* | -6.8% | -6.9% | -16.5% | 3.77* | ? | 16.4µM* | 9.2µM*
O=[N+]([O-])/C=C/c1cn(Cc2ccc(F)cc2)c2ccccc12 | ? | 20µM* | -24.6% | -4.3% | -19.6% | 6.7* | ? | 20.6µM* | ?
Cc1cc(C)c(S(C)(=O)=O)c(=O)[nH]1 | -15.7% | 11.0% | 0.3% | -1.2% | -12.0% | . | . | . | .
CC(=O)NC1=CC(=O)c2nonc2C1=O | . | 56.2µM* | . | . | . | 2.51* | 2.51µM* | 2.91µM* | 3.77µM*
CSCC(O)Cn1ncc2ccccc2c1=O (stereo unspecified) | -0.4% | -9.0% | -11.6% | -1.7% | -22.7% | . | . | . | .
OCCN1CCN(CC/C=C2/c3ccccc3Sc3ccc(C(F)(F)F)cc32)CC1 | -1.7% | ? | ? | -2.1% | -30.2% | . | . | . | . | USP1 UbRho=?
COc1ccc(NC(=O)/C(Cl)=C(/Cl)S(=O)Cc2ccc(Cl)cc2)cn1 (stereo unspecified) | 1.34µM* | 11.2µM* | -19.9% | 0.1% | ? | 4.23* | 2.82µM* | 1.84µM* | 11.2µM*
COc1ccc(/C=C2\SC(=O)NC2=S)cc1OC | 26.7µM* | 10µM* | -3.6% | -7.1% | -21.3% | 2.99* | 23.7% | 21.2% | -12.4%
COc1ccc2c(c1)C(=O)[C@H](OC(=O)NS(=O)(=O)c1ccc(C)cc1)[C@@H](c1ccc(OC)c(Br)c1)O2 | . | 2.7% | . | . | . | . | . | . | .
O=C1c2ccccc2C(=O)N1Nc1ccccc1 | -17.3% | -8.7% | -2.9% | 0.3% | 1.5% | . | . | . | .
CC1=NOC(=O)/C1=C\c1ccc(-c2cc(Cl)ccc2Cl)o1 | 0.597µM* | 20µM* | -22.6% | -2.0% | -6.3% | 2.99* | ? | ? | ?
O=C(c1cc(-c2ccc(Cl)c(Cl)c2)on1)N1CCCCCC1 | 0.1% | -20.2% | -1.6% | -0.1% | -14.5% | . | . | . | .
Cc1ccc(CSC2=NS(=O)(=O)c3ccccc32)cc1 | . | 31.6µM* | . | . | . | 14.1* | 8.91µM* | -6.5% | -6.9%
CC1=NOC(=O)/C1=C\c1ccc(-c2ccc(Br)cc2)o1 | 0.597µM* | ? | ? | -1.6% | ? | 3.16* | ? | 0.9% | -18.2%
COCCn1c(=O)c(-c2cccs2)nc2cnc(OC)nc21 | . | -6.6% | ? | . | . | . | . | . | .
O=C(/C=C/c1ccc(OCc2ccccc2)c(OCc2ccccc2)c1)c1cccnc1 | -10.4% | ? | -13.8% | -3.8% | -19.4% | 7.08* | 3.98µM* | -13.7% | -5.0%
Cc1ccc(C(C[N+](=O)[O-])Sc2ccc(N)cc2)cc1 (stereo unspecified) | 6.7µM* | 12.6µM* | -10.5% | -3.0% | -25.5% | 7.52* | ? | ? | ?
O=C(O)CN1C(=O)/C(=C\C(Br)=C\c2ccccc2)SC1=S | 5.97µM* | 35.5µM* | -17.0% | -3.2% | -12.3% | ? | 18.4% | ? | ?
CCCOc1ccc(OCCSc2ncccn2)cc1 | 3.9% | -4.7% | -4.6% | -6.0% | -9.0% | . | . | . | .
SMILES | PLK1 PBD block | VDR inhibitor | KAT2A inh | TSG101-PTAP inh | USP1 inh | VDR confirm | VDR FP fluor | VDR bla | VDR viability | others
COC(=O)[C@H](CCSC)NC(=O)c1cc2c(cn1)[nH]c1ccccc12 | 2.99µM* | 25.1µM* | ? | -1.4% | -23.9% | 7.52* | ? | 5.0% | 29.9%
COc1ccc(SCC(Cc2ccccc2)N2CCN(CC(C)C)CCC2=O)cc1 (stereo unspecified) | . | ? | . | . | . | 7.94* | ? | 4.3% | 23.5%
O=C(Cc1ccccc1)Nc1sc2c(c1C(=O)Nc1ccc(Cl)cc1)CCCC2 | . | 28.2µM* | ? | . | -25.4% | 3.16* | 2.24µM* | -12.7% | 6.8%
O=C(CCCSc1ccc(Cl)cc1)Nc1cc(S(=O)(=O)N2CCOCC2)ccc1O | 3.36µM* | ? | -28.9% | -0.3% | -11.4% | 3.98* | 3.16µM* | -6.0% | -8.7%
CC1CCCCN1C(=O)CSc1nc2ccccc2nc1Cc1ccccc1 (stereo unspecified) | . | -0.7% | -8.1% | . | -6.0% | . | . | . | .
COc1ccc(NC2CCCN(C(=O)CN3C(=O)c4ccccc4C3=O)C2)cc1OC (stereo unspecified) | 2.9% | -10.2% | -3.5% | 0.4% | -12.1% | . | . | . | .
Cc1cccn2cc(CCNC(=O)c3ccco3)nc12 | 1.5% | -7.9% | -2.2% | -2.5% | -22.1% | . | . | . | .
Cc1cc2c(cc1Cl)N(C(=O)Nc1ccc(Oc3cccnc3C)nc1)CC2 | . | -5.4% | -11.7% | . | . | . | . | . | . | USP1 UbRho=?
Cc1cccc2c1N(Cc1ccccc1OCCC(C)C)C(=O)C2=O | . | 22.4µM* | -10.4% | . | ? | 22.4* | 10µM* | -9.3% | -19.4%
CC1CCN(S(=O)(=O)c2ccc3c(c2)c(=O)c(C(=O)NCCc2ccccc2)cn3C)CC1 | . | -17.3% | -2.4% | . | -3.6% | . | . | . | .
COc1ccc(F)cc1S(=O)(=O)NCCc1c(C)[nH]c2c(Cl)cccc12 | . | -1.3% | -5.7% | . | -24.3% | . | . | . | .
